Experimental data taken from the supplement of paper PMC10849652.
Targets with a hit are over-represented here; the source holds about 7,900 in all. About 0.6% of all pairs of compound and target were hits.

Legend:
Experiment in all cases: log2 fold change, soluble protein after heating vs DMSO (PISA); higher = thermal stabilisation; K562 cells, 10 uM, 30 min; active = over 0.2 and 3.5 SD of the protein, either way, in both replicates (recomputed)
[1] = compound: C#Cc1cccc(Nc2ncnc3cc(OCCOC)c(OCCOC)cc23)c1 [erlotinib]
In short: (§1)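 Aliquots of K562 cells (2×10^6 cells/mL) treated with 10 μM compound for 30 min were heated for 3 min over 48°C-58°C. After pooling and extraction in PBS with 0.5% NP-40 at 4°C, soluble protein from a 21,000xg, 90 min spin was quantified by TMTpro 16plex LC-MS/MS with channel sums equalised. Thermal stability is expressed against control samples, from duplicates, as a log2 fold change.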

[2] = compound: C/C(=N\NC(=O)C1=CC(=CC=C1)S(=O)(=O)N2CCOCC2)/C3=C(C=CC(=C3)Cl)O
In short: as §1

[3] = compound: C1=CC(=C(C=C1Cl)C2=NC3=NC=CN=C3C(=N2)NC4=CC=NC=C4)F
In short: as §1

[4] = compound: C1=CC(=CC=C1C2=NC3=C(N2)C=C(C=C3)C(=O)N)OC4=CC=C(C=C4)Cl
In short: as §1

[5] = compound: C1=CC2=C(C=CC(=C2)/C=C\3/C(=O)NC(=NCC4=CC=CS4)S3)N=C1
In short: as §1

[6] = compound: C1=CC2=NC=CN=C2C=C1/C=C/3\C(=O)NC(=O)S3
In short: as §1

[7] = compound: C1=CC=C(C=C1)C2=NC(=C(N2)C3=CC=NC=C3)C4=CC(=C(C=C4)Cl)O
In short: as §1

[8] = compound: C1=CC=C2C(=C1)C3=NNC4=CC=CC(=C43)C2=O
In short: as §1

[9] = compound: C1CCN(C1)C(=O)NC2=CC=CC(=C2)NC3=NC=C(C(=N3)NCCC4=CN=CN4)Br
In short: as §1

[10] = compound: C1CN(CCC1(CC2=CC=C(C=C2)Cl)N)C3=NC=NC4=C3C=CN4
In short: as §1

Measured: log2 fold change

NQO1 (UniProt P15559)
Chain of UniProt P15559 (P15559 whole entry, looked up): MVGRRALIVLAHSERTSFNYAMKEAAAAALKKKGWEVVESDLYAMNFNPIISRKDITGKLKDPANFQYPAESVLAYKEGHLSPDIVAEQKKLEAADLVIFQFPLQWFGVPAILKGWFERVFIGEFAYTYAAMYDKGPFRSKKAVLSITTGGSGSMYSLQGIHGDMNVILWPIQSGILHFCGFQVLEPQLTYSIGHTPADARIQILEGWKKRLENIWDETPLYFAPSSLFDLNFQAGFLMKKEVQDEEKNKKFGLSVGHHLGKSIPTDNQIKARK
inactive: [1] -0.064 | [2] 0.037 | [3] 0.089 | [4] -0.002 | [5] -0.06 | [6] -0.005 | [7] -0.014 | [9] -0.015 | [10] 0.065
active: [8] 0.269

MT-ATP6 (UniProt P00846)
inactive: [1] 0.207 | [2] 0.146 | [3] -0.042 | [4] -0.07 | [5] -0.078 | [6] -0.391 | [7] -0.048 | [8] -0.017 | [9] -0.073 | [10] -0.042

NAA38 isoform 2 (UniProt Q9BRA0)
inactive: [1] 0.139 | [2] 0.083 | [3] 0.092 | [4] -0.003 | [5] 0.034 | [6] 0.015 | [7] 0.044 | [8] -0.016 | [9] -0.009 | [10] 0.082

NNMT (UniProt P40261)
inactive: [1] 0.037 | [2] 0.062 | [3] 0.123 | [4] 0.021 | [5] 0.074 | [6] 0 | [8] 0.028 | [9] 0.045 | [10] 0.043

MT-ND1 (UniProt P03886)
inactive: [1] -0.075 | [2] 0.031 | [3] -0.028 | [4] 0.097 | [5] -0.005 | [6] 0.032 | [7] 0.053 | [8] 0.12 | [9] -0.187 | [10] 0.018

NRF1 isoform 4 (UniProt Q16656)
inactive: [1] 0.079 | [2] 0.012 | [3] -0.161 | [4] -0.028 | [5] 0.053 | [6] -0.001 | [7] -0.012 | [8] -0.116 | [9] -0.051 | [10] -0.003

NELFB isoform 2 (UniProt Q8WX92)
inactive: [1] 0.046 | [2] 0.151 | [3] 0 | [4] -0.036 | [5] 0.054 | [6] 0.07 | [7] -0.049 | [8] 0.01 | [9] -0.075 | [10] -0.025

MRPS24 (UniProt Q96EL2)
inactive: [1] -0.175 | [2] 0.022 | [3] -0.032 | [4] 0.062 | [5] 0.016 | [6] -0.02 | [7] 0.01 | [8] 0.039 | [9] 0.071 | [10] -0.1

MRFAP1 (UniProt Q9Y605)
inactive: [1] -0.007 | [2] -0.019 | [4] -0.013 | [5] -0.334 | [6] 0.014 | [7] -0.045 | [8] 0.141 | [9] -0.162 | [10] -0.106

NDUFB10 (UniProt O96000)
inactive: [1] -0.009 | [2] -0.067 | [3] 0.018 | [4] 0.03 | [5] 0.06 | [6] 0.025 | [7] -0.038 | [8] -0.021 | [9] 0.026 | [10] 0.045

MRPS31 (UniProt Q92665)
inactive: [1] 0.003 | [2] 0.001 | [3] -0.032 | [4] 0.105 | [5] -0.004 | [6] 0.023 | [7] 0.048 | [8] 0.064 | [9] 0.003 | [10] -0.066

MPHOSPH10 (UniProt O00566)
inactive: [1] -0.079 | [2] -0.005 | [3] -0.412 | [4] -0.023 | [5] 0.031 | [6] 0.061 | [7] 0.07 | [8] -0.004 | [9] 0.024 | [10] -0.023

NELFCD (UniProt Q8IXH7)
inactive: [1] 0.096 | [2] 0.034 | [3] 0.121 | [4] -0.154 | [5] 0.056 | [6] 0.031 | [8] 0.06

NA (UniProt J3KR12)
inactive: [3] -0.073 | [6] 0.254 | [7] 0.075

NCOA5 (UniProt Q9HCD5)
inactive: [1] -0.057 | [4] 0.156 | [7] -0.094

MT-ND2 (UniProt P03891)
inactive: [1] -0.067 | [2] -0.063 | [4] 0.062 | [5] -0.108 | [6] 0.104 | [7] 0.116 | [8] 0.044 | [9] -0.016 | [10] -0.093

MRM2 (UniProt Q9UI43)
inactive: [1] 0.023 | [2] 0.182 | [4] 0.031 | [5] 0.185 | [8] 0.121 | [9] -0.017 | [10] -0.002

MTHFD1, A0A384N5Y3
Chain of MTHFD1, A0A384N5Y3 (A0A384N5Y3 whole entry, looked up): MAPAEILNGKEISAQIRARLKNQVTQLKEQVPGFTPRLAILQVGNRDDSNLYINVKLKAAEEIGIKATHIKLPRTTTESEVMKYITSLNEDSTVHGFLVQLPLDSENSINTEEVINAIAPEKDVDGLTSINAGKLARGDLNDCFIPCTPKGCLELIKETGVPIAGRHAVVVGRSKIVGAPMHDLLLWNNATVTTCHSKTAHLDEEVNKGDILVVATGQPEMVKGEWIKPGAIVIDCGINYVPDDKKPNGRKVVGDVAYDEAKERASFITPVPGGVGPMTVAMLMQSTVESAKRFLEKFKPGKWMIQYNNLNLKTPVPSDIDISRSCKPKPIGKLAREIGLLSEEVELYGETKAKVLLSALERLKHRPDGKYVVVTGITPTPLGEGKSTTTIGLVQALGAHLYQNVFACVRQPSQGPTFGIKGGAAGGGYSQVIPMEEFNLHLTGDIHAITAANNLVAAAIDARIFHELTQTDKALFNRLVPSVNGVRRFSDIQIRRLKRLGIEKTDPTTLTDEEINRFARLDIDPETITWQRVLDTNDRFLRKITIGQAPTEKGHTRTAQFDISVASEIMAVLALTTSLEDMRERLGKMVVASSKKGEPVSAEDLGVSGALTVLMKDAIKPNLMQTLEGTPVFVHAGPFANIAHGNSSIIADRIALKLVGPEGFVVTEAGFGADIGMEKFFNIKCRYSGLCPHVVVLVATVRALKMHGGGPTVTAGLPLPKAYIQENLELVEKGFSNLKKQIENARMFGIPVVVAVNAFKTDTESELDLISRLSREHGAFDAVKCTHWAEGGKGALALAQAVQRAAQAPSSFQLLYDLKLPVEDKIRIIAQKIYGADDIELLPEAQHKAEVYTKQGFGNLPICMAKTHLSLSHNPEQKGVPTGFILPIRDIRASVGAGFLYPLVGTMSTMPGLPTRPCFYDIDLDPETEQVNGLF
inactive: [2] 0.056 | [3] 0.081 | [5] 0.146 | [6] -0.06 | [7] 0.036 | [8] 0.01 | [9] -0.004 | [10] 0.033

MITF (UniProt O75030)
Chain of UniProt O75030 (O75030 whole entry, looked up): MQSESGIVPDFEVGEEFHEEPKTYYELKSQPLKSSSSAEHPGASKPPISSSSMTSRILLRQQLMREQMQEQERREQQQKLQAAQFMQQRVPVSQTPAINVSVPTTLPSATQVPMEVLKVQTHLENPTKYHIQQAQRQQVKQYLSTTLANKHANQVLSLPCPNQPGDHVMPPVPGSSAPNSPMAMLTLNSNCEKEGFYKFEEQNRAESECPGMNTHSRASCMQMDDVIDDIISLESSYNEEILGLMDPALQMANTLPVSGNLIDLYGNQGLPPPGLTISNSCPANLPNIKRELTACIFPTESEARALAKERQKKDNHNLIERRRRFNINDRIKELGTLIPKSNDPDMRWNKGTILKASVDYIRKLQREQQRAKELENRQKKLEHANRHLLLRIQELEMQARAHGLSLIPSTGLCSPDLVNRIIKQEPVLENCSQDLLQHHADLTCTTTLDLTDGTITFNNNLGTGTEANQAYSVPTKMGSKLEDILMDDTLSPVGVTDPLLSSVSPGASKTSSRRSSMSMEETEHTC
inactive: [1] -0.021 | [2] -0.015 | [4] 0.041 | [5] -0.011 | [8] 0.047

NDUFA7 (UniProt M0R0N0)
inactive: [1] 0.101 | [4] -0.051 | [6] 0.015

NCBP2AS2 (UniProt Q69YL0)
inactive: [1] 0.033 | [2] 0.104 | [4] 0.054 | [5] 0 | [6] 0.106 | [7] -0.029 | [8] 0.148 | [9] 0.048 | [10] 0.113

MOB3B (UniProt Q86TA1)
inactive: [1] -0.305 | [2] 0.302 | [4] -0.271 | [5] 0.24 | [6] -0.056 | [8] -0.092 | [9] -0.186 | [10] 0.059

ORC3 (UniProt Q9UBD5)
inactive: [2] 0.097 | [5] -0.104 | [8] 0.105

OXR1 isoform 2 (UniProt Q8N573)
inactive: [2] 0.137 | [3] -0.362 | [5] -0.034 | [7] -0.056 | [8] 0.068 | [9] 0.02 | [10] -0.022

MOB2 isoform 3 (UniProt Q70IA6)
Chain of UniProt Q70IA6 (Q70IA6 whole entry, looked up): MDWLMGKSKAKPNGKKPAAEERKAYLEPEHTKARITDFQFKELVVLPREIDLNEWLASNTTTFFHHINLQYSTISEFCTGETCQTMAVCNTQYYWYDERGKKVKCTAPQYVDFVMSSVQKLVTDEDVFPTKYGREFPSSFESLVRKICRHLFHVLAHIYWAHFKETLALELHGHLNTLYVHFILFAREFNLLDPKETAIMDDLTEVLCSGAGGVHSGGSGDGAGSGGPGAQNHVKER
inactive: [1] 0.029 | [3] -0.077 | [4] -0.001 | [6] 0.06 | [7] 0.025 | [9] 0.135 | [10] -0.22

NA, A0A1W2PSA9
inactive: [2] -0.065 | [5] -0.111 | [7] -0.008 | [8] -0.104 | [9] 0.101 | [10] -0.086

OAF (UniProt Q86UD1)
inactive: [1] -0.115 | [4] 0.05 | [7] -0.174

P4HA2 (UniProt O15460)
active: [3] -0.548
inactive: [1] -0.075 | [4] 0.034 | [6] -0.025 | [7] -0.02 | [9] -0.016 | [10] -0.035

MXRA7 isoform 3 (UniProt P84157)
inactive: [7] -0.08

NA, A0A494C071
inactive: [2] 0 | [3] 0.197 | [5] -0.005 | [6] 0.079 | [8] -0.018 | [9] 0.136 | [10] 0.114

MPHOSPH8 isoform 2 (UniProt Q99549)
Chain of UniProt Q99549 (Q99549 whole entry, looked up): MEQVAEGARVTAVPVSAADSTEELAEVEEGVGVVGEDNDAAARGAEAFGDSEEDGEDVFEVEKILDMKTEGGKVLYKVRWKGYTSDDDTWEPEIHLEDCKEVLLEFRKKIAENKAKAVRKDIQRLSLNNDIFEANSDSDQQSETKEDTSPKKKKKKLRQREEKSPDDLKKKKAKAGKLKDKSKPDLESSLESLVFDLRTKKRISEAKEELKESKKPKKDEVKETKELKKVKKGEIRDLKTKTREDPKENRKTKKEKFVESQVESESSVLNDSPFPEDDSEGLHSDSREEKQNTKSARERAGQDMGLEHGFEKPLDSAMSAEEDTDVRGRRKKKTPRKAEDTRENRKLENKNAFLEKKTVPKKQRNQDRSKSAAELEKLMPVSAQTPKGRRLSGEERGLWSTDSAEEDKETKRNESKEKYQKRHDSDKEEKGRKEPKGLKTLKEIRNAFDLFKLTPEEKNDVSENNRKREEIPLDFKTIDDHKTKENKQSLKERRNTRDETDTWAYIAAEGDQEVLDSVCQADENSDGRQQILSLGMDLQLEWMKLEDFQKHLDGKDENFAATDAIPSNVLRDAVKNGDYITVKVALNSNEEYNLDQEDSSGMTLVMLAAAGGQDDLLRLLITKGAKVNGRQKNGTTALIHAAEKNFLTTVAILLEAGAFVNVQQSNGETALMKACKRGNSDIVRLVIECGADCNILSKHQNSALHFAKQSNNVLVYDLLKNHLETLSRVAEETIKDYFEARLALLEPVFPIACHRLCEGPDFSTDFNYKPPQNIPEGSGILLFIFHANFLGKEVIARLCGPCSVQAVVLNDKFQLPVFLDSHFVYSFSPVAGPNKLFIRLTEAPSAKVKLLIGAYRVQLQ
inactive: [2] 0.033 | [3] 0.24 | [5] -0.044 | [7] -0.055 | [8] -0.086 | [9] -0.02 | [10] -0.065

MLH1 (UniProt P40692)
inactive: [2] 0.027 | [3] 0.077 | [5] -0.038 | [6] 0.096 | [8] 0.053 | [9] -0.165 | [10] 0.039

NAP1L1 (UniProt B7Z9C2)
inactive: [1] 1.01 | [2] 0.122 | [4] -0.051 | [5] 0.156 | [6] 0.175 | [8] -0.178

NEU3 isoform 2 (UniProt Q9UQ49)
inactive: [1] 0.164 | [4] 0

NOLC1 isoform 3 (UniProt Q14978)
inactive: [1] 0.002 | [4] 0.183

NPM3 (UniProt O75607)
Chain of UniProt O75607 (O75607 whole entry, looked up): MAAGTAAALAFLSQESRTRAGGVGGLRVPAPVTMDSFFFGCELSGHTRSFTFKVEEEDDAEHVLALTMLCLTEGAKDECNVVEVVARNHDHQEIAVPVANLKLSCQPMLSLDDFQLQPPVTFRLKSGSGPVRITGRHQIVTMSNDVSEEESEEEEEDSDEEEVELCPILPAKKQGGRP
inactive: [1] -0.083 | [2] -0.104 | [4] 0.02 | [5] -0.184 | [6] 0.04 | [7] -0.025 | [8] -0.022 | [9] -0.054 | [10] -0.087

NUDT7 (UniProt P0C024)
inactive: [1] -0.246 | [3] -0.282 | [4] 0.148 | [6] -0.066 | [7] -0.118 | [9] 0.158 | [10] -0.024

MSANTD2 (UniProt Q6P1R3)
inactive: [3] 0.012 | [9] -0.081 | [10] -0.052

NKTR (UniProt P30414)
inactive: [1] 0.597 | [4] 0.028 | [6] -0.149

OVCA2 (UniProt Q8WZ82)
inactive: [2] 0.23 | [5] 0.108 | [6] 0.268 | [7] -0.044 | [8] -0.131

NOS1AP (UniProt O75052)
active: [10] 1.09
inactive: [1] 0.134 | [3] 0.517 | [4] -0.006 | [6] -0.02 | [7] -0.248 | [9] -0.208

PAFAH2 (UniProt Q99487)
inactive: [1] -0.004 | [2] 0.138 | [4] -0.018 | [5] -0.144 | [6] -0.02 | [7] -0.008 | [8] 0.011 | [9] -0.017 | [10] 0.08

NA (UniProt B2RBV5)
inactive: [3] -0.068 | [6] -0.015

MYSM1 (UniProt Q5VVJ2)
inactive: [6] 0.173 | [7] 0.37

NIPSNAP2 (UniProt C9J7B1)
inactive: [2] -0.171 | [5] -0.16 | [6] 0.057 | [8] -0.138

MYH16 (UniProt Q9H6N6)
inactive: [1] -0.044 | [2] 0.102 | [4] 0.049 | [5] -0.21 | [6] 0.284 | [8] 0.044 | [9] -0.089 | [10] -0.082

MON1A (UniProt Q86VX9)
inactive: [1] -0.119 | [3] 0.022 | [4] 0 | [6] -0.262 | [7] -0.017 | [9] 0 | [10] 0.135

MYLK (UniProt Q15746)
inactive: [1] 0.25 | [4] -0.146 | [6] -0.005 | [7] 0.291 | [9] 0.008 | [10] -0.066

NPC1L1 (UniProt Q9UHC9)
Chain of UniProt Q9UHC9 (Q9UHC9 whole entry, looked up): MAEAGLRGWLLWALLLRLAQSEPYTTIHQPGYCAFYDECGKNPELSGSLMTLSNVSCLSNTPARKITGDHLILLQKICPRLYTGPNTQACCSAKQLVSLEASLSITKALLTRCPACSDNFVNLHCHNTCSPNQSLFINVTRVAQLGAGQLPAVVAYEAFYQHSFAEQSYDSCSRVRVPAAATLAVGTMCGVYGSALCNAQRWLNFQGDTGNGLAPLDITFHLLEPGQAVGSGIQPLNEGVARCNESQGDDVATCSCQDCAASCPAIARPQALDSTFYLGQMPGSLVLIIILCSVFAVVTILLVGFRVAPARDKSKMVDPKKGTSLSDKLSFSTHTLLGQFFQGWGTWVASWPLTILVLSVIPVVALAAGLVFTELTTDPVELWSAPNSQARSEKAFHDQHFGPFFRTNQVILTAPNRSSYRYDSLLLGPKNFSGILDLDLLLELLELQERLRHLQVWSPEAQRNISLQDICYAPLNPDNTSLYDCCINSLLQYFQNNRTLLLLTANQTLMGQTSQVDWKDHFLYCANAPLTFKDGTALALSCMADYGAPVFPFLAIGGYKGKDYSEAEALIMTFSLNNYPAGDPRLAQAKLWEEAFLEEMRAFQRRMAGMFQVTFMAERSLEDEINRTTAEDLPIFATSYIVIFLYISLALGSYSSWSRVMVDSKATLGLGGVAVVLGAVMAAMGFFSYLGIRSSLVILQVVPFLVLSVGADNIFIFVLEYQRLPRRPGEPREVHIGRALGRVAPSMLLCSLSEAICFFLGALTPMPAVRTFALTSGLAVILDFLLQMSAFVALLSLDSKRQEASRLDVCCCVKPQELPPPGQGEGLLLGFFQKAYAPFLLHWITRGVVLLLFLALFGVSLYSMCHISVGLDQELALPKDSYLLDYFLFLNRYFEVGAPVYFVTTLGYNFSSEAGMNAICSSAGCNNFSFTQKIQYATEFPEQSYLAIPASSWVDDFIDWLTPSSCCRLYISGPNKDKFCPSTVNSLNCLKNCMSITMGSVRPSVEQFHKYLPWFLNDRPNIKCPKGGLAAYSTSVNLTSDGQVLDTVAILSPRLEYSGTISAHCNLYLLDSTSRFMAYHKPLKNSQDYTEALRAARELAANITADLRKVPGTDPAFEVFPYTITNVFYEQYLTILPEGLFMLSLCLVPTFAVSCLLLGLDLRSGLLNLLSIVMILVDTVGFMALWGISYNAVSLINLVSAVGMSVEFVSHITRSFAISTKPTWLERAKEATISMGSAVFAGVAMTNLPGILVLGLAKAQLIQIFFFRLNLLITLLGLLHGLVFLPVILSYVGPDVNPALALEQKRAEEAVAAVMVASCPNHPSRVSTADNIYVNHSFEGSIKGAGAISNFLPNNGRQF
inactive: [2] 0.006 | [5] 0.073 | [6] 0.143 | [8] -0.02 | [9] 0 | [10] -0.033

NA, A0A2R8Y3M9
inactive: [2] -0.335 | [5] 0.355 | [6] 0.132 | [7] -0.072 | [8] -0.137

NIPSNAP3B (UniProt Q9BS92)
Chain of UniProt Q9BS92 (Q9BS92 whole entry, looked up): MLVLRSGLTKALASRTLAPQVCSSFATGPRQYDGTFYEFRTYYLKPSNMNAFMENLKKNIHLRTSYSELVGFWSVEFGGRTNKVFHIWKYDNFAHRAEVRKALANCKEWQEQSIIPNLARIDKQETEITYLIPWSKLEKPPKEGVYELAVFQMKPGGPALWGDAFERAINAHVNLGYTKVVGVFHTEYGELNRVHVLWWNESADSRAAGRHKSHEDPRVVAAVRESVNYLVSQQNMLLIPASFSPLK
inactive: [1] -0.061 | [2] -0.014 | [4] -0.071 | [5] -0.159 | [6] 0.031 | [8] 0.007 | [9] 0.008 | [10] 0.051

NUDT6 (UniProt P53370)
Chain of UniProt P53370 (P53370 whole entry, looked up): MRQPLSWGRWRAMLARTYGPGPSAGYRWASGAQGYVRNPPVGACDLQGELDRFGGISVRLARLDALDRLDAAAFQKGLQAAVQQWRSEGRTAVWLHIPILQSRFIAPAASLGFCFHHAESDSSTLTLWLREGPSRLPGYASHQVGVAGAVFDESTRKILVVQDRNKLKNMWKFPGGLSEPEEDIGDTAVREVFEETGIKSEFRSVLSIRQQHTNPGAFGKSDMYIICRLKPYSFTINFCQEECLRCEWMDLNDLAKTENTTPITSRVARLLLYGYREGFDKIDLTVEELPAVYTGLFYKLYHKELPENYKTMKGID
inactive: [1] -0.022 | [3] 0.155 | [4] 0.103 | [7] -0.12 | [9] 0.121 | [10] 0.35
